# Out of some 5,500 compounds screened, about 2,000 (36%) were called active. Another 18% or so got no clear call; they are omitted. Some of the results follow. A number with no mark means an inactive call. Rule as the data show it: active = normalized growth mostly below about 0.91 (no sharp cut-off); inconclusive = no clear call, values can overlap the other calls; inactive = mostly above about 0.92.
# Assay: chemical genetic growth profiling, strain panel (AID 1159580);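 also: tested at 20 µM; growth read once vehicle control cultures reached saturation at 30 °C; 1 = growth at the plate median or of vehicle wells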
# Settings: S. cerevisiae deletion strains, growth OD
# [1] = locus YAL021C, strain ccr4, stronger effect = lower value
# [2] = locus YAL026C, strain drs2, stronger effect = lower value
# [3] = locus YAL030W, strain snc1, stronger effect = lower value
# [4] = locus YBL061C, strain skt5, stronger effect = lower value
# [5] = locus YBR009C, strain hhf1, stronger effect = lower value
# [6] = locus YBR023C, strain chs3, stronger effect = lower value
# [7] = locus YBR171W, strain sec66, stronger effect = lower value
# [8] = locus YBR231C, strain swc5, stronger effect = lower value
# [9] = locus YBR279W, strain paf1, stronger effect = lower value
# [10] = locus YCL011C, strain gbp2, stronger effect = lower value
# [11] = locus YCL016C, strain dcc1, stronger effect = lower value
# [12] = locus YCL061C, strain MRC1, stronger effect = lower value
# [13] = locus YCL069W, strain vba3, stronger effect = lower value
# [14] = locus YCR088W, strain abp1, stronger effect = lower value
# [15] = locus YDL005C, strain med2, stronger effect = lower value
# [16] = locus YDL040C, strain nat1, stronger effect = lower value
# [17] = locus YDR001C, strain nth1, stronger effect = lower value
# [18] = locus YDR069C, strain doa4, stronger effect = lower value
# [19] = locus YDR137W, strain rgp1, stronger effect = lower value
# [20] = locus YDR159W, strain sac3, stronger effect = lower value
# [21] = locus YDR297W, strain sur2, stronger effect = lower value
# [22] = locus YDR334W, strain swr1, stronger effect = lower value
# [23] = locus YDR335W, strain msn5, stronger effect = lower value
# [24] = locus YDR392W, strain spt3, stronger effect = lower value
# [25] = locus YEL003W, strain gim4, stronger effect = lower value
# [26] = locus YEL037C, strain rad23, stronger effect = lower value
# [27] = locus YEL061C, strain CIN8 (second series), stronger effect = lower value
# [28] = locus YER015W, strain faa2, stronger effect = lower value
# [29] = locus YER016W, strain bim1, stronger effect = lower value
# [30] = locus YER111C, strain swi4, stronger effect = lower value
# [31] = locus YER155C, strain BEM2 (second series), stronger effect = lower value
# [32] = locus YFR010W, strain ubp6, stronger effect = lower value
# [33] = locus YGL167C, strain pmr1, stronger effect = lower value
# [34] = locus YGL173C, strain kem1, stronger effect = lower value
# [35] = locus YGL227W, strain vid30, stronger effect = lower value
# [36] = locus YGL240W, strain doc1, stronger effect = lower value
# [37] = locus YGL253W, strain hxk2, stronger effect = lower value
# [38] = locus YHR013C, strain ard1, stronger effect = lower value
# [39] = locus YHR027C, strain rpn1, stronger effect = lower value
# [40] = locus YHR142W, strain chs7, stronger effect = lower value
# [41] = locus YJL092W, strain hpr5, stronger effect = lower value
# [42] = locus YJL095W, strain BCK1 (second series), stronger effect = lower value
# [43] = locus YJL115W, strain asf1, stronger effect = lower value
# [44] = locus YJL129C, strain trk1, stronger effect = lower value
# [45] = locus YJL154C, strain vps35, stronger effect = lower value
# [46] = locus YJL164C, strain tpk1, stronger effect = lower value
# [47] = locus YJL166W, strain qcr8, stronger effect = lower value
# [48] = locus YJL187C, strain SWE1, stronger effect = lower value
# [49] = locus YKL160W, strain elf1, stronger effect = lower value
# [50] = locus YKR026C, strain gcn3, stronger effect = lower value
# [51] = locus YKR091W, strain srl3, stronger effect = lower value
# [52] = locus YLL001W, strain dnm1, stronger effect = lower value
# [53] = locus YLL026W, stronger effect = lower value
# [54] = locus YLL041C, strain sdh2, stronger effect = lower value
# [55] = locus YLR027C, strain aat2, stronger effect = lower value
# [56] = locus YLR221C, strain rsa3, stronger effect = lower value
# [57] = locus YLR258W, strain gsy2, stronger effect = lower value
# [58] = locus YLR262C, strain YPT6 (second series), stronger effect = lower value
# [59] = locus YLR320W, strain mms22, stronger effect = lower value
# [60] = locus YLR342W, strain FKS1, stronger effect = lower value
# [61] = locus YLR357W, strain rsc2, stronger effect = lower value
# [62] = locus YLR370C, strain arc18, stronger effect = lower value
# [63] = locus YLR384C, strain iki3, stronger effect = lower value
# [64] = locus YML120C, strain ndi1, stronger effect = lower value
# [65] = locus YMR058W, strain fet3, stronger effect = lower value
# [66] = locus YMR125W, strain sto1, stronger effect = lower value
# [67] = locus YMR129W, stronger effect = lower value
# [68] = locus YMR205C, strain PFK2, stronger effect = lower value
# [69] = locus YMR231W, strain pep5, stronger effect = lower value
# [70] = locus YNL071W, strain lat1, stronger effect = lower value
# [71] = locus YNL209W, strain ssb2, stronger effect = lower value
# [72] = locus YNL248C, strain rpa49, stronger effect = lower value
# [73] = locus YNL322C, strain KRE1 (second series), stronger effect = lower value
# [74] = locus YNR049C, strain mso1, stronger effect = lower value
# [75] = locus YOR001W, strain rrp6, stronger effect = lower value
# [76] = locus YOR070C, strain gyp1, stronger effect = lower value
# [77] = locus YOR080W, strain dia2, stronger effect = lower value
# [78] = locus YOR083W, strain WHI5, stronger effect = lower value
# [79] = locus YOR106W, strain vam3, stronger effect = lower value
# [80] = locus YOR265W, strain rbl2, stronger effect = lower value
# [81] = locus YOR270C, strain vph1, stronger effect = lower value
# [82] = locus YOR290C, strain snf2, stronger effect = lower value
# [83] = locus YPL051W, strain arl3, stronger effect = lower value
# [84] = locus YPL078C, strain atp4, stronger effect = lower value
# [85] = locus YPL106C, strain sse1, stronger effect = lower value
# [86] = locus YPL240C, strain hsp82, stronger effect = lower value
compound,measurement,setting,value
C[C@H]1CC[C@@H](C(C)(C)O)CC2=C1CC[C@@H]2C,normalized growth,[1],1
same,normalized growth,[2],0.984
same,normalized growth,[3],0.995
same,normalized growth,[4],0.985
same,normalized growth,[5],0.914
same,normalized growth,[6],0.959
same,normalized growth,[7],0.978
same,normalized growth,[8],1.01
same,normalized growth,[9],0.996
same,normalized growth,[10],0.982
same,normalized growth,[11],0.976
same,normalized growth,[12],0.995
same,normalized growth,[13],0.997
same,normalized growth,[14],0.993
same,normalized growth,[15],0.998
same,normalized growth,[16],0.983
same,normalized growth,[17],0.988
same,normalized growth,[18],0.981
same,normalized growth,[19],0.91
same,normalized growth,[20],0.912
same,normalized growth,"locus YDR195W, strain ref2",0.822 (active)
same,normalized growth,[21],0.988
same,normalized growth,[22],1.01
same,normalized growth,[23],0.992
same,normalized growth,[24],0.552 (active)
same,normalized growth,[25],0.984
same,normalized growth,[26],0.994
same,normalized growth,[27],1
same,normalized growth,[28],1.01
same,normalized growth,[29],0.967
same,normalized growth,[30],0.984
same,normalized growth,[31],0.927
same,normalized growth,[32],0.962
same,normalized growth,[33],0.985
same,normalized growth,[34],0.961
same,normalized growth,[35],0.999
same,normalized growth,[36],0.934
same,normalized growth,[37],1
same,normalized growth,[38],0.999
same,normalized growth,[39],0.994
same,normalized growth,"locus YHR030C, strain SLT2, stronger effect = lower value",0.819 (active)
same,normalized growth,"locus YHR079C, strain IRE1, stronger effect = lower value",0.767 (active)
same,normalized growth,[40],0.884
same,normalized growth,[41],0.995
same,normalized growth,[42],0.99
same,normalized growth,"locus YJL095W, strain BCK1, stronger effect = lower value",0.9
same,normalized growth,[43],0.994
same,normalized growth,[44],0.983
same,normalized growth,[45],0.992
same,normalized growth,[46],0.965
same,normalized growth,[47],0.948
same,normalized growth,[48],0.987
same,normalized growth,"locus YJR066W, strain TOR1, stronger effect = lower value",0.92
same,normalized growth,[49],0.979
same,normalized growth,[50],0.97
same,normalized growth,[51],0.993
same,normalized growth,[52],0.991
same,normalized growth,[53],0.978
same,normalized growth,[54],0.993
same,normalized growth,[55],0.979
same,normalized growth,"locus YLR113W, strain HOG1, stronger effect = lower value",0.764 (active)
same,normalized growth,[56],0.924
same,normalized growth,[57],0.971
same,normalized growth,[58],0.841 (active)
same,normalized growth,[59],0.896
same,normalized growth,[60],0.989
same,normalized growth,[61],0.893
same,normalized growth,[62],0.987
same,normalized growth,[63],0.995
same,normalized growth,[64],0.972
same,normalized growth,[65],0.993
same,normalized growth,[66],0.977
same,normalized growth,[67],0.986
same,normalized growth,[68],0.896
same,normalized growth,[69],0.999
same,normalized growth,[70],0.952
same,normalized growth,"locus YNL183C, strain NPR1, stronger effect = lower value",0.869
same,normalized growth,[71],0.995
same,normalized growth,[72],0.983
same,normalized growth,[73],0.987
same,normalized growth,[74],0.995
same,normalized growth,[75],0.958
same,normalized growth,[76],0.978
same,normalized growth,[77],1
same,normalized growth,[78],0.975
same,normalized growth,[79],0.972
same,normalized growth,"locus YOR231W, strain MKK1, stronger effect = lower value",0.849 (active)
same,normalized growth,[80],0.983
same,normalized growth,[81],0.97
same,normalized growth,[82],0.925
same,normalized growth,[83],0.979
same,normalized growth,[84],0.986
same,normalized growth,[85],0.889
same,normalized growth,[86],1.01
same,normalized growth,"locus YPL256C, strain CLN2, stronger effect = lower value",0.796 (active)
C=CC(N)CCC(=O)O (stereo not drawn),normalized growth,"locus YAL013W, strain DEP1, stronger effect = lower value",1.02
same,normalized growth,[1],0.971
same,normalized growth,[2],0.984
same,normalized growth,[3],0.985
same,normalized growth,"locus YAL040C, strain CLN3, stronger effect = lower value",1.07
same,normalized growth,[4],0.976
same,normalized growth,[5],0.99
same,normalized growth,[6],0.965
same,normalized growth,[7],0.955
same,normalized growth,[8],0.99
same,normalized growth,[9],0.986
same,normalized growth,[10],0.975
same,normalized growth,[11],0.976
same,normalized growth,"locus YCL061C, strain MRC1 (second series), stronger effect = lower value",1
same,normalized growth,[12],0.973
same,normalized growth,[13],0.98
same,normalized growth,[14],0.986
same,normalized growth,[15],0.977
same,normalized growth,[16],0.984
same,normalized growth,[17],0.975
same,normalized growth,[18],0.992
same,normalized growth,[19],0.94
same,normalized growth,"locus YDR150W, strain NUM1, stronger effect = lower value",1
same,normalized growth,[20],1.01
same,normalized growth,"locus YDR195W, strain ref2",1
same,normalized growth,[21],0.986
same,normalized growth,[22],0.972
same,normalized growth,[23],0.981
same,normalized growth,"locus YDR363W, strain ESC2, stronger effect = lower value",0.993
same,normalized growth,[24],0.922
same,normalized growth,[25],0.996
same,normalized growth,[26],0.975
same,normalized growth,[27],0.982
same,normalized growth,"locus YER002W, strain NOP16, stronger effect = lower value",0.993
same,normalized growth,[28],0.992
same,normalized growth,[29],0.999
same,normalized growth,[30],0.973
same,normalized growth,[31],0.988
same,normalized growth,[32],0.972
same,normalized growth,[33],0.973
same,normalized growth,[34],0.975
same,normalized growth,[35],0.99
same,normalized growth,[36],0.993
same,normalized growth,[37],0.98
same,normalized growth,"locus YGR078C, strain PAC10, stronger effect = lower value",0.987
same,normalized growth,"locus YGR229C, strain SMI1, stronger effect = lower value",1.03
same,normalized growth,[38],0.973
same,normalized growth,[39],0.972
same,normalized growth,[40],0.94
same,normalized growth,[41],0.983
same,normalized growth,[42],0.987
same,normalized growth,[43],0.972
same,normalized growth,[44],0.977
same,normalized growth,[45],0.974
same,normalized growth,[46],0.979
same,normalized growth,[47],0.971
same,normalized growth,[48],0.983
same,normalized growth,"locus YJR075W, strain HOC1, stronger effect = lower value",1.01
same,normalized growth,[49],0.964
same,normalized growth,[50],0.983
same,normalized growth,[51],0.985
same,normalized growth,[52],0.96
same,normalized growth,[53],1
same,normalized growth,[54],0.981
same,normalized growth,[55],0.984
same,normalized growth,[56],0.958
same,normalized growth,[57],0.981
same,normalized growth,[58],0.975
same,normalized growth,[59],0.952
same,normalized growth,[60],0.97
same,normalized growth,[61],0.971
same,normalized growth,[62],0.968
same,normalized growth,[63],0.965
same,normalized growth,[64],0.981
same,normalized growth,[65],0.98
same,normalized growth,[66],0.968
same,normalized growth,[67],0.988
same,normalized growth,[68],0.955
same,normalized growth,[69],0.97
same,normalized growth,"locus YMR307W, strain GAS1, stronger effect = lower value",1.02
same,normalized growth,[70],0.986
same,normalized growth,"locus YNL128W, strain TEP1, stronger effect = lower value",0.972
same,normalized growth,"locus YNL175C, strain NOP13, stronger effect = lower value",0.99
same,normalized growth,"locus YNL197C, strain WHI3, stronger effect = lower value",0.994
same,normalized growth,[71],0.991
same,normalized growth,"locus YNL224C, strain SQS1, stronger effect = lower value",0.991
same,normalized growth,[72],0.968
same,normalized growth,[73],0.967
same,normalized growth,[74],0.994
same,normalized growth,[75],0.996
same,normalized growth,[76],0.998
same,normalized growth,[77],0.974
same,normalized growth,"locus YOR083W, strain WHI5 (second series), stronger effect = lower value",0.991
same,normalized growth,[78],0.967
same,normalized growth,[79],0.961
same,normalized growth,[80],0.98
same,normalized growth,[81],0.939
same,normalized growth,[82],0.945
same,normalized growth,[83],0.973
same,normalized growth,"locus YPL055C, strain LGE1, stronger effect = lower value",1
same,normalized growth,[84],0.961
same,normalized growth,[85],0.971
same,normalized growth,[86],0.986
